For 40 compounds, Potency results are on record in PubChem BioAssay (NCATS).

Records with an inconclusive call do not appear. Where a call stands in place of a potency, no number is given. Active and inactive are the calls of the source. The call rests on the fitted dose curve; in most records, active means well fitted inhibition curve with a large enough effect; inconclusive means small, poorly fitted or top-dose-only effect, or effect the other way; inactive means flat fitted curve, though single readings scatter.
Potency means the concentration at half of the fitted maximal effect.

Sequence of ATPase family AAA domain-containing protein 5 (Homo sapiens) (Q96QE3 whole entry, looked up, the tested form may be a part): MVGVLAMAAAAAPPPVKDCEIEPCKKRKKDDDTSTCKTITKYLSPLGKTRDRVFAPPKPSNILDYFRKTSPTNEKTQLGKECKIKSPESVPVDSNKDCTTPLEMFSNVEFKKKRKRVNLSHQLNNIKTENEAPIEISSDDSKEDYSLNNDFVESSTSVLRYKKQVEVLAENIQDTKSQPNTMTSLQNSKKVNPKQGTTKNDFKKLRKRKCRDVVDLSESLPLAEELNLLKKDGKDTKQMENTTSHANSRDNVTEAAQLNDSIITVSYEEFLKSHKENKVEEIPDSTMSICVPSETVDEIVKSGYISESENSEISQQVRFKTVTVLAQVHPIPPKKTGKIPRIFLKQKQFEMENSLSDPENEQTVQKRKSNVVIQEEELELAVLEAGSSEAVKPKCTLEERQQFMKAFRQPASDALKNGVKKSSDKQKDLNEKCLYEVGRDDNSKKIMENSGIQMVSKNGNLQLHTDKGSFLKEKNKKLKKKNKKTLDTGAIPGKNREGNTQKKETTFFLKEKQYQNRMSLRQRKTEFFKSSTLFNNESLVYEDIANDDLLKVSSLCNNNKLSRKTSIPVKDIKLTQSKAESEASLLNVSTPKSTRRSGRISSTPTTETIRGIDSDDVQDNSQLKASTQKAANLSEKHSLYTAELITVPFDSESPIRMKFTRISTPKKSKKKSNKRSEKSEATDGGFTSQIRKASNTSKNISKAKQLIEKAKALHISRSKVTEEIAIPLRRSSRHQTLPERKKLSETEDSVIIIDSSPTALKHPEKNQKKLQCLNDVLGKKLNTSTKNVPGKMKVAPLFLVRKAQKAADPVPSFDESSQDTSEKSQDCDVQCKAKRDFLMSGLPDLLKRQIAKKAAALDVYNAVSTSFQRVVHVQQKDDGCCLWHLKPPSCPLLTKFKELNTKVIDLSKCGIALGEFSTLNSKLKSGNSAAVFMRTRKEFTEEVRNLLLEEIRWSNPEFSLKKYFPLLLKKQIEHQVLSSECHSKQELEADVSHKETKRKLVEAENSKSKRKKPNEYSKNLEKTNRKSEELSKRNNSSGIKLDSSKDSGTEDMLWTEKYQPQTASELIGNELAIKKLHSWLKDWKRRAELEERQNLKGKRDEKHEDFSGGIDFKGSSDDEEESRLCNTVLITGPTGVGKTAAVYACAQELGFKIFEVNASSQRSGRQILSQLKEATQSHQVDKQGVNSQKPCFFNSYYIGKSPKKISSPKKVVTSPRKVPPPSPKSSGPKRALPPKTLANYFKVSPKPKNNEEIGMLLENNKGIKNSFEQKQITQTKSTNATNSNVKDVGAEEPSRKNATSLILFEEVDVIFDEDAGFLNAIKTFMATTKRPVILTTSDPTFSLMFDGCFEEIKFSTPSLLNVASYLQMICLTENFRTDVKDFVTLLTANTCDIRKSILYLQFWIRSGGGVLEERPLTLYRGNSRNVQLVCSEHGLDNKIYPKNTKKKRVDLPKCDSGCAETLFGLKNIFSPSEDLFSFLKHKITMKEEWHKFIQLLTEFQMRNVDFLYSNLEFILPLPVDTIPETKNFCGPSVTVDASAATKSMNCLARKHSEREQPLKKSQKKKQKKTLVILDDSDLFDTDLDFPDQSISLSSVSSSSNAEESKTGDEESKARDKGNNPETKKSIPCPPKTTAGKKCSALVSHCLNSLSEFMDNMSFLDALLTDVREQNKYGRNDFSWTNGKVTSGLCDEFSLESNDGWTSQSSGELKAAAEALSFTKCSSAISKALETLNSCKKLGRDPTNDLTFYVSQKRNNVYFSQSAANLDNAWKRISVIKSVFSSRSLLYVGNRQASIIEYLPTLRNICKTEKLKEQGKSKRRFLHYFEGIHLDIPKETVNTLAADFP

The target in the test is ATPase family AAA domain-containing protein 5 (Homo sapiens) (UniProt Q96QE3). Description: Validation screen for small molecules that inhibit ELG1-dependent DNA repair in human embryonic kidney (HEK293T) cells expressing luciferase-tagged ELG1 (AID 493107). Further: nearly all actives have a fitted effect of over 70% in size. The following applies: HEK293T ELG1-luciferase level, luminescence, 5-fluorouridine co-treatment, 16 h; series mostly up to 46.1 µM. The text has this:
NIH Molecular Libraries Probe Production Network [MLPCN]
NIH Chemical Genomics Center [NCGC]
Assay Provider: Kyungjae Myung, NHGRI, NIH
Keywords: MLPCN, qHTS, NCGC, genotoxicity, cancer
Cancer cells divide rapidly compared to normal cells in the body. During cell division, cancer cells need to duplicate their genome by DNA replication. The failure of genome duplication leads to cancer cells' death. Therefore, inhibitors of DNA replication could specifically kill cancer cells. Based on this concept, many chemotherapeutic agents were developed and have been used to treat cancer patients. However, there are a limited number of agents available in the clinical setting, and some of those that do exist have low efficacy and severe side effects. Therefore, if we can find the compounds that effectively block DNA replication either by directly damaging DNA or by inhibiting other cellular mechanisms, the options for cancer treatment will be broadened. With this in mind, we developed a quantitative high-throughput ELG1-luciferase reporter gene assay. Small molecules that specifically block ELG1 function in response to DNA damage can be identified by monitoring the suppression of luciferase activity. Since ELG1 defines a pathway for repairing DNA damage, agents blocking ELG1 function can be used to sensitize cancer cells to chemotherapeutic agents whose mechanism of action involves the induction of DNA damage.
For genotoxicity screening, 2,000 cells in 4 uL/well were dispensed into white, solid-bottom 1536-well plates using a solenoid-based dispenser. Following transfer of 1 uL 5-Fluorouridine and 23 nL compound or DMSO vehicle by a pin tool, the plates were incubated 16 hr at 37 °C and 5% CO2. 5 ul ONE-Glo (Promega) was then added to each plate and following a 30 min incubation at room temperature, luciferase activity was quantified on a ViewLux CCD-based plate reader.
For `O=C1C=CC(=O)C=C1`, the Potency entry was “inactive”.

`CN1CC[C@@]2(C)c3cc(OC(=O)Nc4ccccc4)ccc3N(C)[C@@H]12`: the Potency result is “inactive”.

For `C[C@H](Cc1ccc2c(c1)OC(C(=O)O)(C(=O)O)O2)NC[C@H](O)c1cccc(Cl)c1`, the Potency entry was “inactive”.

For the compound `CC(C)(C)c1o[nH]c(=O)c1CC(N)C(=O)O` (stereo not given), the Potency entry was “inactive”.

Consider `COc1ccc2c(c1)C13CCCCC1C(C2)N(C)CC3` (stereo not given), for which the Potency result is “inactive”.

Consider `C=CCN1C[C@@H](C)N([C@H](c2ccc(C(=O)N(CC)CC)cc2)c2cccc(OC)c2)C[C@@H]1C`, for which the Potency entry is “inactive”.

In the case of `CC(=O)NBr`, the Potency result was “inactive”.

With `c1ccc2c(c1)[I+]c1ccccc1-2`, the Potency is 10.3 µM (active).

As for `NCC(O)c1cc(O)c(O)cc1F` (stereo not given), the Potency entry was “inactive”.

For `Oc1ccc2c3c1O[C@H]1c4oc5ccccc5c4C[C@@]4(O)C(C2)N(CC2CC2)CCC314` (stereo not given in full), the Potency entry is “inactive”.

Regarding `CC(Cc1ccc(OCC(=O)O)cc1)NCC(O)c1cccc(Cl)c1` (stereo not given), the Potency entry is “inactive”.

As for `NC(=O)CI`, the Potency entry was “inactive”.

Take `Cc1cc([C@@H]2CCCN2C)on1`: the Potency entry is “inactive”.

`CN1C2CCC1CC(OC(c1ccccc1)c1ccccc1N)C2` (stereo not given): the Potency entry was “inactive”.

As to `CCCN(CCC)[C@@H]1CCc2cccc(O)c2C1`, the Potency entry is “inactive”.

Regarding `COc1ccc2[nH]c3c(c2c1)CCNC3`, the Potency result was “inactive”.

`O=C1CC[C@@]2(O)C3Cc4ccc(O)c5c4C2(CCN3CC2CC2)[C@H]1O5` (stereo not given in full): the Potency entry is “inactive”.

Consider `CC(N)c1cccc(Cl)c1Cl` (stereo not given), for which the Potency entry is “inactive”.

For `C[N+](C)(C)CC#CCN1CCCC1=O`, the Potency entry is “inactive”.

`NNC(=O)c1ccc(O)cc1`: the Potency entry is “inactive”.

Regarding `NC(N)=NOCC[C@H](N)C(=O)O`, the Potency entry was “inactive”.

As to `C[C@]12Cc3cn4c(nc3C=C1CCC1C2CC[C@@]2(C)[C@H]1CC[C@@]2(O)C#N)nc1ccccc14` (stereo not given in full), the Potency is 7.3 µM (active).

Consider `N#C/C(=C/c1ccc(O)c(O)c1)C(N)=S`, for which the Potency result is “inactive”.

As for `NNC(N)=O`, the Potency entry is “inactive”.

Regarding `CN1CC[C@@]2(C)c3cc(O)ccc3N(C)C12` (stereo not given in full), the Potency entry was “inactive”.

Take `CC(N)[C@H](O)c1ccc(O)c(O)c1` (stereo not given in full): the Potency result was “inactive”.

In the case of `CCCN(CCC)C1CCc2cccc(O)c2C1` (stereo not given), the Potency entry was “inactive”.

As to `C[C@H](N)Cc1cccc(C(F)(F)F)c1`, the Potency entry is “inactive”.

In the case of `Cc1c2ccncc2c(C)c2c1[nH]c1ccccc12`, the Potency was 16.4 µM (active).

With `NC(=O)COc1c(F)cc(SCCNS(=O)(=O)c2ccccc2)cc1F`, the Potency entry was “inactive”.

For the compound `CO[C@H]1CC=C2CCN3CCC4=C(CC(=O)OC4)[C@]23C1`, the Potency result was “inactive”.

As for `CC1(C(=O)O)C2CCC(O2)C1(C)C(=O)O` (stereo not given), the Potency is 7.3 µM (active).

On to `N=C(N)c1ccc(CS(=O)(=O)F)cc1`, for which the Potency entry was “inactive”.

Take `N[C@@H](Cn1oc(=O)[nH]c1=O)C(=O)O`: the Potency entry is “inactive”.

Take `NC(=O)c1cc(N2CC2)c([N+](=O)[O-])cc1[N+](=O)[O-]`: the Potency result is “inactive”.

As to `COC(=O)N1CCN(C(=O)Cc2ccc(Cl)c(Cl)c2)C(CN2CCCC2)C1` (stereo not given), the Potency result is “inactive”.

For `NC(=O)c1ccc(OCC(O)CN2CC=C(c3ccc(F)cc3)CC2)cc1` (stereo not given), the Potency result was “inactive”.

`NC(CCCCCP(=O)(O)O)C(=O)O` (stereo not given): the Potency entry is “inactive”.

For the compound `NC(Cc1ccc(N(CCCl)CCCl)cc1)C(=O)O` (stereo not given), the Potency result is “inactive”.

Consider `NCCc1c[nH]c2ccc(C(N)=O)cc12`, for which the Potency result was “inactive”.
